# Source: PubChem (several laboratories)
# ABCB6 inh 2 = human ABCB6 transporter inhibition | Q9NP58 | AID 602162 | actives 0.19% (n = 360,000) | K562-ABCB6 porphyrin accumulation, flow cytometry, 1 h; stronger effect = lower value | fluorescence ratio to DMSO, % at 10 µM;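 active means fluorescence ratio to DMSO below 75%, the collection mean minus 3 SD; inconclusive means too few cells collected in the well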;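 further: signal is porphyrin accumulated inside mitochondria; 100% equals median channel fluorescence of DMSO control wells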
# Target sequence (Q9NP58 whole entry, looked up): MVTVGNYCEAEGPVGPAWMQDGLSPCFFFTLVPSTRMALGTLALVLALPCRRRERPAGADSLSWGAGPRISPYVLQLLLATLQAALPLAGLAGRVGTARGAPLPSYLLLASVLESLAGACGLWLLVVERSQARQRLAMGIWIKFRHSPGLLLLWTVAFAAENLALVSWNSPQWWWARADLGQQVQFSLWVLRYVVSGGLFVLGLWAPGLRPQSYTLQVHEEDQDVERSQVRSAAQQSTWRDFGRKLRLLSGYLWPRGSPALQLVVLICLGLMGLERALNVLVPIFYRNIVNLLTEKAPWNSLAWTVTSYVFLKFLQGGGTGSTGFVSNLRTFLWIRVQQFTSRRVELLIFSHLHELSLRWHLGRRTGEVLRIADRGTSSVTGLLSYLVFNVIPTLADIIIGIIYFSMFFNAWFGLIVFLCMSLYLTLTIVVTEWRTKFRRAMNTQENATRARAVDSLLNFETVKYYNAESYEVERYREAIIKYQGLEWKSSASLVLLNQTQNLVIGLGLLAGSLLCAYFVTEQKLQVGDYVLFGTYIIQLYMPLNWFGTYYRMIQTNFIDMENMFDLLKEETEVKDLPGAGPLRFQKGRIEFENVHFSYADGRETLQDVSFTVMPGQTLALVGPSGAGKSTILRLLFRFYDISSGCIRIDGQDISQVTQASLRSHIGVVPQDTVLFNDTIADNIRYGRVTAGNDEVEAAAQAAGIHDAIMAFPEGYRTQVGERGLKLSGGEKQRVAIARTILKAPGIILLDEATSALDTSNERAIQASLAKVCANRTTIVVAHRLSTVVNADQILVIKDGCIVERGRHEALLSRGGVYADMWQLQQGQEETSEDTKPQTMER
# MIN6 prolif = induces beta-cell replication in MIN6 cells. proliferation, % at 10 µM. actives 0.29% (n = 330,000). MIN6 cells proliferation, ATPlite luminescence, 48 h; cells starved in 0.2% serum; 100% = growth in 10% serum;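 active means compounds whose signal lies at least 3.5 SD above the mean of all wells on their plate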;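 further: 0% = DMSO-treated cells in low-serum medium and 100% = 10% serum control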
# Myeloid diff 2 = myeloid differentiation induction; ER-HoxA9 myeloid progenitors, lysozyme-GFP differentiation, flow cytometry; calls only at 10 µM; actives 1% (n = 360,000); AID 624256;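 active means normalized GFP-positive differentiation at or above the plate's own cutoff, the solvent-only control mean plus 3 SD; inconclusive means no clear call, values can overlap the other calls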;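 further: cells exposed to compound for four days before flow analysis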
# iPSC survival up = enhancers of human iPSC single-cell survival; hiPSC single-cell survival, ATPlite luminescence; 100% = ROCK inhibitor wells, 0% = DMSO; survival enhancement, % at 20 µM; actives 0.044% (n = 360,000); AID 602274; in the data active means survival enhancement above about 18%;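 further: cells exposed to compounds for 16 hours before the ATP read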
# H9c2 protect = modulators protecting cardiomyocytes from myocardial damage | H9c2 cardiomyocytes, H2O2 injury protection, ATPLite, 2 h | protection from H2O2 cell death, % at 20 µM | actives 0.63% (n = 360,000) | AID 588492;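 active means compounds giving at least 50% protection of heart cells from peroxide-induced death in the single-dose screen, raw or plate-pattern-corrected value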;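 further: 0% = DMSO wells with peroxide and 100% = DMSO wells without peroxide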
# * hit, by the source's call; i = inactive; ? = inconclusive; nt = no result shown; + = active, no number; ! = a repeat was not active. The list is not random: actives were taken first. Their share in the collection is about 2.2%.
SMILES,ABCB6 inh 2,MIN6 prolif,Myeloid diff 2,iPSC survival up,H9c2 protect
CCN1CCc2c(sc(NC(=O)Cc3ccccc3)c2C(N)=O)C1,?,-1.2,i,-1.3,7.9
Cc1ccc(NC(=O)/C(=C\c2ccc([N+](=O)[O-])cc2)NC(=O)c2ccccc2)cc1,88.0,-4.2,i,58.4*,-2.7
CCN(CC)c1ccc(C=C2SC(=S)NC2=O)cc1,700.0,nt,+,-1.2,-9.5
O=C(COc1ccccc1Cl)NCc1ccccc1,102.0,-3.0,i,0.7,-1.0
COc1ccc(C(=O)NC(=S)Nc2ccc(Cl)c(C(=O)O)c2)cc1,94.0,-3.4,i,1.0,-4.7
COc1ccc(-c2cnc3c(c2)C(=O)N([C@H](C)CO)C[C@H](C)[C@H](CN(C)C(=O)Cc2cccnc2)O3)cc1,99.0,nt,i,3.2,11.4
C/C(=N\NC(=O)c1ccc2c(c1)OCO2)c1ccc2c(c1)OCO2,97.0,-3.0,i,-0.5,-11.2
Cc1ccccc1OCC(=O)Nc1ccc(N2CCOCC2)cc1N1CCOCC1,99.0,-0.2,i,-0.3,4.1
COc1ccc(-c2nnc(SCC(=O)Nc3cccc(Cl)c3)o2)cc1,96.0,-3.6,i,-0.5,-11.0
COc1ccc(NC(=S)N2CCC(c3nc4ccccc4[nH]3)CC2)c(OC)c1,66.0*,-2.8,i,0.1,1.9
CCO[C@@H]1OC(C(=O)O)=C[C@H](c2ccccc2)[C@H]1CCCO,95.0,1.9,i,0.9,-1.2
COc1cccc(/C=c2\s/c(=C/C(=O)c3ccc(C)cc3)[nH]c2=O)c1OC,100.0,0.0,i,2.7,13.4
Cc1ccc2c(c1)c1c3n2CCCN(Cc2ccccc2)C3CCC1 (centres undefined),97.0,-6.6,+,-2.0,-18.4
CC(=C/c1ccco1)/C=N/NC(=O)c1ccncc1,101.0,-3.0,i,-0.4,2.9
CCSc1ccc([C@@H]2[C@@H]3C(=O)N(C)C(=O)[C@@H]3[C@]3(C(=O)OC)CCCCN23)cc1,94.0,1.1,i,-2.4,-4.1
O=C(Nc1nc(-c2ccccn2)cs1)c1ccccc1-n1cnnn1,101.0,-4.4,?,-0.5,62.8*
O=C(Nc1ccc(-c2cn3c(n2)SCC3)cc1)c1ccc2c(c1)OCO2,102.0,-2.5,+,0.0,20.6
COC(=O)c1cc(OC)c(OC)cc1NC(=O)c1ccc(Br)o1,94.0,0.2,i,0.5,8.5
CC1CCN(C(=O)c2ncn3c2c(=O)[nH]c2ccccc23)CC1,101.0,nt,i,4.3,25.2
CC(=O)Nc1cc(C(=O)OC(C(=O)c2ccccc2)c2ccccc2)ccc1C (centres undefined),98.0,2.3,i,-2.9,3.7
COC(=O)N1C(=O)[C@](c2ccccc2)(C2CCCC2)N1C(=O)OC,101.0,1.1,i,0.2,79.9*
O=[N+]([O-])c1cc(/C=N/OCc2c(Cl)cccc2Cl)ccc1N1CCOCC1,54.0*,-2.8,i,0.9,-3.2
NNC(=O)c1[nH]c2ccc([N+](=O)[O-])cc2c1-c1ccccc1,100.0,-6.2,i,0.4,8.2
CCC(C)NC(=O)CN1C(=O)NC2NC(=O)NC21 (centres undefined),103.0,-2.8,i,0.2,-6.5
O=C(c1cncc(Br)c1)N1CCN(c2ccc(N3CCOCC3)nn2)CC1,87.0,0.0,i,1.4,-3.6
SMILES,ABCB6 inh 2,MIN6 prolif,Myeloid diff 2,iPSC survival up,H9c2 protect
Nc1ccc(CN2CCCCCC2)cc1,94.0,-2.2,+,0.8,7.5
C[C@@H]1ON(C)[C@H]2C[C@H]3c4[nH]c5ccc(-c6ccc7c(c6)OCO7)cc5c4CCN3C[C@@H]12,104.0,nt,i,-1.4,62.2*
CCOCCCNC(=O)c1ccc2nc(-c3ccc(OC)c(OC)c3)c(-c3ccc(OC)c(OC)c3)nc2c1,88.0,-1.7,i,-0.1,50.1*
CCS(=O)(=O)c1ncc(Cl)c(C(=O)Nc2ccc(S(=O)(=O)N3CCC(C)CC3)cc2)n1,44.0*,-3.9,nt,5.3,-17.4
Cc1ccc(OCC(=O)Nc2c(C)nn(-c3ccccc3)c2C)c(Br)c1,96.0,-1.2,i,0.2,-4.8
O=C(Nc1ccc(N2CCOCC2)cc1)c1cccc(S(=O)(=O)N2CCCC2)c1,95.0,-0.9,i,23.6*,1.3
Cn1cccc1Cc1nnc(SCC(=O)Nc2ccccc2F)n1CCc1ccccc1,100.0,-3.4,+,3.9,-0.4
N#Cc1c(N)n(-c2ccccc2N)c2nc3ccccc3nc12,103.0,-2.5,i,-0.9,-5.3
COc1cc(/C=N/NC(=O)c2cnn3c(C)cc(-c4ccccc4)nc23)ccc1O,94.0,-2.2,i,1.2,75.5*
COc1ccc(CNC(=O)Cc2c(C(=O)O)[nH]c3ccccc23)cc1,98.0,-0.6,i,8.2,-1.3
c1ccc(-c2noc(-c3cccnc3)n2)nc1,109.0,-2.9,+,-3.0,-6.2
CCOc1ccccc1-c1cc(C(=O)N/N=C/c2cccnc2)c2ccccc2n1,98.0,0.5,i,1.8,3.9
COc1ccc(-c2c(C)nn3c(N4CCOCC4)cc(C)nc23)cc1OC,106.0,nt,+,-0.3,10.1
COc1cc(OC)cc(-c2ncc3ccccn23)c1,114.0,1.7,i,2.6,0.8
O=c1[nH]c2ccccc2c2ccccc12,103.0,-0.6,i,1.1,71.2*
NC(=O)c1cc2ccccc2o/c1=N\NC(=O)c1ccc(F)cc1,94.0,-1.9,i,-0.6,64.3*
CCN(CC(=O)Nc1ccc(N2CCOCC2)cc1)C(=O)c1ccc(C#N)cc1,94.0,-1.7,i,0.3,4.3
O=C(COc1ccccc1)NCC(=O)N/N=C/c1ccc(O)cc1O,98.0,-3.8,i,0.5,60.2*
Cc1nc(/N=C\c2ccc(N(C)C)cc2)sc1C,100.0,0.4,+,-1.0,2.7
COCCCn1c(SCC(=O)Nc2ccccc2F)nnc1-c1ccoc1C,95.0,-1.4,i,-0.6,6.0
CCOC(=O)c1cnc(Nc2nc3ccccc3o2)nc1CN1CCN(C)CC1,102.0,nt,i,-0.8,59.9*
CCC(C)Sc1cccc(-c2nc3cc(C)ccn3c2NC2CCCCC2)c1 (centres undefined),107.0,-6.3,+!,-1.3,-28.9
COCCCNC(=O)c1ccc([N+](=O)[O-])cc1,111.0,-0.1,i,0.1,0.3
Nc1ccc2c3c(cccc13)CC2,536.0,-3.2,+,-2.8,9.8
CC(C)CC(c1nnnn1C(C)C)N1CCN(c2cccc(Cl)c2)CC1 (centres undefined),97.0,-0.9,i,0.6,-5.8
SMILES,ABCB6 inh 2,MIN6 prolif,Myeloid diff 2,iPSC survival up,H9c2 protect
COC(=O)Nc1ccc(S(=O)(=O)N2CCCC(C(=O)NC3CCCCC3)C2)cc1 (centres undefined),107.0,-1.0,i,-0.8,-3.0
CCN(CC)CCNc1ccc(CO)c2sc3ccccc3c(=O)c12,100.0,-7.9,?,-2.8,10.4
O=C(Oc1ccc(/C=N/O)cc1)c1ccccc1,95.0,-1.5,i,-0.5,-3.7
Cc1cccc([C@@H]2[C@@H]3C(=O)N(Cc4ccccc4)C(=O)[C@@H]3[C@]3(Cc4ccc(Cl)cc4)C(=O)N(c4cccc(Br)c4)C(=O)N23)c1,103.0,-4.8,+,0.0,-0.8
CCOc1ccc(Br)cc1C(=O)Nc1ccc(C(=O)NCC(C)C)cc1,94.0,-3.1,+,-0.8,-10.0
COc1cccc(C2CC(=O)N3CN(c4cccc(Cl)c4C)CSC3=C2C#N)c1OC (centres undefined),98.0,-1.9,i,27.1*,6.8
